# Results as given in paper PMC4336329 (PLoS ONE, 2015).
# The campaign covered roughly 310,000 compounds. About 14,000 (4.5%) showed an effect of 50% or more. Effects have a minus sign here. What follows is part of a selection rich in strong results, with near analogues and random picks from the rest.
# Target: human ether-à-go-go-related gene (hERG) potassium channel (human, UniProt Q12809)
# Assay: primary screen, population patch clamp on CHO cells stably expressing hERG; higher = less effect of the substance
# 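Note: peak tail current of the secondary pulse compared with the same well before compound.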
# Sequence of human ether-à-go-go-related gene (hERG) potassium channel (Q12809 whole entry, looked up): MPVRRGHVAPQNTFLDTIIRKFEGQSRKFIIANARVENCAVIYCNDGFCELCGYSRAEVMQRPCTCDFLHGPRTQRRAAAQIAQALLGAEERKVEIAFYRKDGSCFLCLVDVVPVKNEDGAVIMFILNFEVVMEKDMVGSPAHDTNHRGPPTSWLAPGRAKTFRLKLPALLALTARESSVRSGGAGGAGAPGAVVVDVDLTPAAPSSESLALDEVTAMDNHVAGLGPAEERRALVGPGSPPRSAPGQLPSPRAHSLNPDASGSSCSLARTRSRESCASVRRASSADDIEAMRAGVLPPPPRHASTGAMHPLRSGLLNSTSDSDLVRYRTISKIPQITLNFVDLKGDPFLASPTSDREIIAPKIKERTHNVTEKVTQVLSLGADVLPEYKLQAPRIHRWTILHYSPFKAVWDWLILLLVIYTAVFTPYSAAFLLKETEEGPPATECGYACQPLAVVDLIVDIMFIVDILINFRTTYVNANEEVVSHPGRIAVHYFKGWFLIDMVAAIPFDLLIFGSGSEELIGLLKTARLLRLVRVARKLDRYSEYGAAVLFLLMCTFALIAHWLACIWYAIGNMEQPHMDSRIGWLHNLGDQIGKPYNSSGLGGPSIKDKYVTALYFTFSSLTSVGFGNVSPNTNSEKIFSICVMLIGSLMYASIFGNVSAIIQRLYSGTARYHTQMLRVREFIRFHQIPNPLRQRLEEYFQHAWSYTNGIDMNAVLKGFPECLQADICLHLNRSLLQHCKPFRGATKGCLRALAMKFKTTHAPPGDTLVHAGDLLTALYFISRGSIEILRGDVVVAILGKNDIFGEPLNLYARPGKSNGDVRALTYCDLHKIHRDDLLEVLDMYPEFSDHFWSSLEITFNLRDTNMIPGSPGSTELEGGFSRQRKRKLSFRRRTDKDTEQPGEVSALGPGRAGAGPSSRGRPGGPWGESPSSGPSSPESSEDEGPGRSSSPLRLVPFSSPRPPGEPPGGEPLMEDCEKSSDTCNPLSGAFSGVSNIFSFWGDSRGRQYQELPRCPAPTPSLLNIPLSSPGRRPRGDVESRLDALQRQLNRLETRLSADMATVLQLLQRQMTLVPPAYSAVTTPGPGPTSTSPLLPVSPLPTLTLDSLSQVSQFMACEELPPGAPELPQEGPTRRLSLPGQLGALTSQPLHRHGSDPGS
row,Compound,"hERG current change (%, negative = inhibition) at 10uM [%]"
1,CC(Cc1ccccc1Sc1ccccc1O)N(C)C.Cl (stereo not shown),-18.9
2,CC(NCC(O)COCc1ccc(Cl)cc1)c1ccccc1.Cl (stereo not shown),-43.1
3,O=C(c1ccc(Cl)nc1)N1CCN(C/C=C/c2ccccc2)CC1,-44.1
4,Cc1nn(C)c(Oc2cccc(Cl)c2)c1C(=O)Nc1ccc(F)cc1,-15.3
5,COC(=O)CSc1nccc(C)n1,14.6
6,CC(C)(C)c1ccc(Cn2c(=O)cnc3ccccc32)cc1,-4.85
7,CN(CC(=O)Nc1cccc(F)c1)C(=O)Cc1n[nH]c(=O)c2ccccc12,5.31
8,Fc1ccc(CSc2ccc3nnc(-c4ccccn4)n3n2)cc1,-87.6
9,COc1ccc(C(=O)Nc2ccnn2C2CCN(Cc3ccccn3)CC2)cc1,5.54
10,O=C(c1cccs1)N1CCN(Cc2ccccc2)CC1,-12.2
11,CC(Nc1ccc(F)cc1)=[N+](C)CCNS(=O)(=O)c1ccc(Cl)cc1.[I-],-68.4
12,Cc1cc(C)c2nc(C(F)(F)F)nc(N3CCN(C(=O)c4ccco4)CC3)c2c1,6.1
13,COc1ccc(NC(=O)CCc2nnc3ccc(NCc4ccco4)nn23)cc1,1.15
14,O=C(NCC1COCCO1)C1CCN(S(=O)(=O)c2ccccc2)CC1 (stereo not shown),-7.05
15,CCOC(=O)C1(CCCc2ccccc2)CCN(C(=O)c2ccoc2)CC1,-54.3
16,O=C(c1ccc(F)cc1)C1CCN(S(=O)(=O)c2ccccc2)CC1,-43.1
17,CCOC(=O)c1nn(-c2ccc(C)cc2)c(=O)cc1OCC(=O)N1CCN(c2ccccc2)CC1,-51.9
18,CC/C(=N\NC(=O)C1CC1)c1cccc(Cl)c1,30.9
19,O=C(COC(=O)CCNS(=O)(=O)c1cccs1)Nc1cc(C(F)(F)F)ccc1Cl,-26.1
20,Cc1ccc(OCC(=O)N(Cc2cccs2)C2CCS(=O)(=O)C2)cc1 (stereo not shown),-8.3
21,COc1ccc(CC(=O)N2CC(C)CC(C)C2)cc1OC (stereo not shown),5.21
22,Cc1cc(Cl)ccc1NC(=S)N(CCCN1CCOCC1)Cc1cccs1,-32.2

row,Compound,"hERG current change (%, negative = inhibition) at 10uM [%]"
1,COC(=O)c1cccc(NS(C)(=O)=O)c1,12.9
2,CCOc1ccc(CN(C)C(=O)[C@H](Cc2ccccc2)NC(=O)OCc2ccccc2)cc1OC,-15.7
3,CCOC(=O)c1sc(/S(C)=N\S(=O)(=O)c2cccc(Cl)c2)c2c1CCC=C2 (stereo not shown),-51.9
4,COc1ccc(N(C)S(=O)(=O)c2cccc(C(=O)NC3CCCC3)c2)cc1,-9.64
5,COC(=O)C1=C(c2ccc(S(C)(=O)=O)cc2)C[C@@H]2CC[C@H]1N2C(=O)NCCNC(C)=O,14.6
6,Cc1ccc(NC(=O)C(C)N2CCOCC2)c(C(=O)c2ccccc2)c1 (stereo not shown),-26.9
7,COc1cc(CN2CCN(c3cc(C)ccc3C)CC2)cc([N+](=O)[O-])c1O,7.26
8,CCc1cc(C(=O)N2CCc3c([nH]c4ccccc34)C2c2ccc(OC)cc2F)no1 (stereo not shown),15.7
9,Cc1ccc(NC(=O)C/C(N)=N/OC(=O)Nc2ccc(C)c(Cl)c2)cc1,4.56
10,COc1ccc(C[C@H]2CN3C(=NC[C@@H]3Cc3ccc(O)cc3)N2C[C@H](C)NC(=O)CCC2CCCCC2)cc1,-66.1
11,COCCNC(=O)c1c(N)n(Cc2ccco2)c2nc3ccccc3nc12,-6.12
12,CCCCC(c1nnnn1C(C)C)N1CCN(C(=O)c2ccco2)CC1.Cl (stereo not shown),-18.9
13,CCCCn1c(=NC(=O)c2cccnc2)c(C#N)cc2c(=O)n3cccc(C)c3nc21,-10.6
14,O=C(CCCCCN1C(=O)[C@@H]2Cc3ccccc3CN2C1=O)N[C@@H](Cc1ccc(O)cc1)C(=O)O,1.02
15,OCc1csc(=Nc2ccccc2)n1-c1ccccc1,0.29
16,O=C(Cc1ccc(NS(=O)(=O)c2ccc(F)cc2)cc1)NCc1ccccc1,-16.4
17,O=C(/C=C/c1ccccc1[N+](=O)[O-])NCC1CCCO1 (stereo not shown),-3.47
18,COCC(=O)N1CCC(Oc2ccc(C(=O)N3CCCCCCC3)cc2)CC1,22.7
19,CC(C)=CCN1CCN(CC#Cc2ccccc2)CC1CCO (stereo not shown),-13
20,CC(C)Sc1cc(N2CCCC2)nc(-c2ccccc2)n1,-5.24
21,O=C(NN1CCOCC1)c1cn(-c2ccccc2)nc1-c1cccs1,-1.47
